Measured values as given in PubChem BioAssay (NCATS).
Values joined by “and” are separate entries in the source; they are usually repeats but may differ in a detail not shown here. Identical values can stand only once. Records with an inconclusive call do not appear. A call without a number means that no potency is given here. Active and inactive are the calls of the source. Calls follow the shape of the dose curve; as a rule, active = well fitted curve in the direction sought with a large enough effect; inconclusive = small, poorly fitted or top-dose-only effect, or another doubt; inactive = no such curve, though single readings can be large; an effect the other way counts as inactive or inconclusive.

How the values were obtained:
[1] = tested on: Zika virus NS2B-NS3 protease; assay: Primary screen GU AMC qHTS for Zika virus inhibitors (AID 1347154); also: nearly all actives have a fitted effect of over 70% in size; also: potency is read from the fitted curve at half-maximal effect
In short: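 Unlinked Zika NS2B hydrophilic domain–NS3 protease complex at 25 nM in 10 mM Tris-HCl pH 8.0, 0.01% Tween 20, with an AMC peptide substrate. Fluorescence change (340/450 nm) over 15 min at room temperature, normalized to controls, fitted to 4-parameter Hill.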

[2] = tested on: Zika virus NS2B-NS3 protease (unlinked); assay: Optimization of GU AMC qHTS for Zika virus inhibitors: Unlinked NS2B-NS3 protease assay (AID 1347151); also: nearly all actives have a fitted effect of over 80% in size; also: potency is read from the fitted curve at half-maximal effect
In short: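 Percent inhibition is derived from the 15-min change in AMC fluorescence, normalized against no-inhibitor and no-enzyme controls, then fitted to a 4-parameter Hill curve. Aprotinin was the intraplate control.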

[3] = target: N-terminal Xaa-Pro-Lys N-methyltransferase 1 (Homo sapiens) (UniProt Q9BV86); assay: qHTS Assay for Inhibitors of N-terminal methyltransferase 1 (NTMT1): LOPAC validation of the NTMT1 SAHH-coupled ThioGlo3 Assay (AID 1347143);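 also: SAH from peptide methylation measured as thiol fluorescence via SAHH coupling and ThioGlo3; nearly all actives have a fitted effect of over 70% in size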; also: potency is read from the fitted curve at half-maximal effect
Sequence of N-terminal Xaa-Pro-Lys N-methyltransferase 1 (Homo sapiens) (Q9BV86 whole entry, looked up): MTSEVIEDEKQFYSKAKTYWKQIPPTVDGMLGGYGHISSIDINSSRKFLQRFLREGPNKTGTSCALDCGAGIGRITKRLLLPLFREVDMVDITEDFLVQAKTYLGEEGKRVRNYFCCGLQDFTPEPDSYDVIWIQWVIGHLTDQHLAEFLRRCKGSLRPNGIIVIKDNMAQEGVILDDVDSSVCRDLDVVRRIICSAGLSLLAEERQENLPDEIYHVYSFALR
In short: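 Recombinant human NTMT1 (125nM) was pre-incubated 1 min at room temperature with compounds over a concentration range, then a mix of 100uM SAM, 10uM SAHH and 15uM ThioGlo3 (concentrations in added reagent) was added. ThioGlo3 fluorescence (ex 340/em 450nm) after 30 min was normalized to the initial reading.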

[4] = tested on: Zika virus NS2B-NS3 protease (unlinked complex); assay: Primary screen GU Rhodamine qHTS for Zika virus inhibitors: Unlinked NS2B-NS3 protease assay (AID 1347159); also: nearly all actives have a fitted effect of over 60% in size
In short: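 A qHTS format was used, with compound concentrations ranging up to 114 microM. Each compound was preincubated with 25 nM NS2B-NS3 protease, and the substrate was then added at 1.5 microM. Curves were fitted with a 4-parameter Hill model.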

[5] = tested on: Zika virus NS2B-NS3 protease (linked construct); assay: Primary screen NINDS Rhodamine qHTS for Zika virus inhibitors (AID 1347160); conditions: outcome: dose series up to 57.1 µM unless noted; also: nearly all actives have a fitted effect of over 55% in size
In short: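 Kinetic fluorescence (Ex 480 nm, Em 540 nm) over 15 min with 1.5 microM Rhodamine110 peptide and 25 nM linked protease.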

[6] = ZIKV-mCherry secondary qHTS for Zika virus inhibitors (AID 1347158); also: top concentration of the series differs between compounds
In short: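 Vero, 5,000 cells/well, o/n 37 °C; cpd pin-transferred in DMSO; ZIKV-mCherry MOI 1, 48-72 h 37 °C; 32% PFA stock fix, Hoechst; imaged 10x DAPI/mCherry; mCherry+ threshold 450 RFU; % infection.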

[7] = tested on: Zika virus NS2B-NS3 protease (linked construct); assay: Confirmatory screen NINDS AMC qHTS for Zika virus inhibitors (AID 1347152); also: nearly all actives have a fitted effect of over 70% in size; also: potency is read from the fitted curve at half-maximal effect
In short: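 In this dose-response qHTS, AMC release from 10 microM Bz-Nle-KRR-AMC by 1 nM linked protease is measured over 15 minutes (about 20% conversion) at pH 8.0. Percent inhibition is fitted to a 4-parameter Hill curve.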

[8] = tested on: Zika virus NS2B-NS3 protease (unlinked complex); assay: Confirmatory screen GU AMC qHTS for Zika virus inhibitors (AID 1347153); also: nearly all actives have a fitted effect of over 70% in size
In short: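 Fluorescence change (ex 340/em 450 nm) over 15 min, ~20% substrate conversion, normalized to no-inhibitor and no-enzyme controls, then Hill-fitted. Unlinked protease at 25 nM; AMC peptide 10 µM.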

[9] = Confirmatory screen GU Rhodamine qHTS for Zika virus inhibitors qHTS (AID 1347157); conditions: purified enzyme assay, Rhodamine110 substrate fluorescence, 15 min
In short: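 Compounds, tested up to 114 microM, were incubated for 15 minutes with 25 nM unlinked NS2B-NS3 protease at pH 8.0. Cleavage of 1.5 microM Rhodamine110 substrate was then followed by fluorescence for 15 minutes.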

CN(C)C(=N)N=C(N)N
Potency [1]: inactive

CN1C(C(=O)Nc2ccccn2)=C(O)c2ccccc2S1(=O)=O
Potency [2]: inactive | Potency [1]: inactive

CN1CCC(=C2c3ccccc3C=Cc3ccccc32)CC1
Potency [3]: inactive | Potency [2]: inactive | Potency [1]: inactive

C[C@@H]1CC(=O)NN=C1c1ccc(NN=C(C#N)C#N)cc1
Potency [1]: inactive

CC1(C)O[C@H]2CC(=O)OC[C@]23[C@H]2CC[C@@]4(C)[C@H](c5ccoc5)OC(=O)[C@H]5O[C@]54[C@]2(C)C(=O)C[C@@H]13
Potency [1]: inactive | Potency [4]: inactive | outcome [5]: inactive [at 33.1 µM]

CN1CCN2c3ccccc3Cc3ccccc3C2C1 (configuration not stated)
Potency [2]: inactive | Potency [1]: inactive

COc1ccccc1OCCNCC(O)COc1cccc2[nH]c3ccccc3c12 (configuration not stated)
Potency [2]: inactive | Potency [1]: inactive

COc1ccccc1N1CCN(CC(O)COc2cccc3ccccc23)CC1 (configuration not stated)
Potency [1]: inactive

O=c1c(O)c(-c2ccc(O)c(O)c2)oc2cc(O)cc(O)c12
Potency [3]: 35.5 µM (active) | Potency [2]: 2.12 µM (active) | Potency [1]: inactive | outcome [6]: inactive

CN(C)CCC=C1c2ccccc2C=Cc2ccccc21
Potency [3]: inactive | Potency [2]: inactive | Potency [1]: inactive

CNCCCC12CCC(c3ccccc31)c1ccccc12
Potency [2]: inactive | Potency [1]: inactive | Potency [4]: inactive | outcome [5]: inactive

C[C@H]1c2cccc(O)c2C(O)=C2C(=O)[C@]3(O)C(O)=C(C(N)=O)C(=O)[C@@H](N(C)C)[C@@H]3[C@@H](O)[C@@H]21
Potency [2]: inactive | Potency [7]: inactive | Potency [8]: inactive

COc1ccc2[nH]cc(CCNC(C)=O)c2c1
Potency [1]: inactive | outcome [5]: inactive

CN1CCC(=C2c3ccccc3CC(=O)c3sccc32)CC1
Potency [2]: inactive | Potency [1]: inactive

COc1cc2nc(N3CCN(C(=O)C4COc5ccccc5O4)CC3)nc(N)c2cc1OC (configuration not stated)
Potency [3]: 56.2 µM (active) | Potency [2]: 26.7 µM (active) | Potency [1]: 9.07 µM (active) and 24.1 µM (active)

Cc1cn([C@H]2C=C[C@@H](CO)O2)c(=O)[nH]c1=O
Potency [3]: inactive | Potency [1]: inactive

Cc1ccc(C(=O)Nc2ccc(S(=O)(=O)O)c3cc(S(=O)(=O)O)cc(S(=O)(=O)O)c23)cc1NC(=O)c1cccc(NC(=O)Nc2cccc(C(=O)Nc3cc(C(=O)Nc4ccc(S(=O)(=O)O)c5cc(S(=O)(=O)O)cc(S(=O)(=O)O)c45)ccc3C)c2)c1
Potency [3]: inactive | Potency [2]: 16.8 µM (active) | Potency [1]: 5.01 µM (active) | Potency [9]: 2.82 µM (active) and 2 µM (active) and 2.24 µM (active)

O=c1c(-c2ccc(O)cc2)coc2cc(O)cc(O)c12
Potency [2]: inactive | Potency [1]: inactive

Cn1ccc2cc3c(cc21)CCN3C(=O)Nc1cccnc1
Potency [7]: 24.1 µM (active) | Potency [8]: 27.1 µM (active) | outcome [6]: inactive

Cc1ccc(-c2cc(C(F)(F)F)nn2-c2ccc(S(N)(=O)=O)cc2)cc1
Potency [3]: inactive | Potency [2]: inactive | Potency [1]: inactive | Potency [4]: inactive | outcome [5]: inactive

CCc1cccc2c3c([nH]c12)C(CC)(CC(=O)O)OCC3 (configuration not stated)
Potency [3]: inactive | Potency [2]: inactive | Potency [1]: inactive

CN1CCN(C2=Nc3cc(Cl)ccc3Nc3ccccc32)CC1
Potency [2]: inactive | Potency [1]: inactive

O=C(c1ccc(F)cc1)C1CCN(CCn2c(=O)[nH]c3ccccc3c2=O)CC1
Potency [7]: inactive | Potency [8]: inactive | Potency [1]: inactive | Potency [4]: inactive | outcome [5]: inactive
